Experimental data reported in article PMC5540273 (PLoS ONE, 2017).
Where “and” joins values, the source holds several entries; their conditions need not be identical. Identical values can stand only once. Like-named read-outs stand apart in the source and are kept apart here.

Key:
[1] = tested on: T1, PYK2; conditions: concentration: 1 μM, replicates: in singlicate, n = 1
T1 construct: gene PTK2B

[2] = tested on: QSK; conditions: concentration: 1 μM, replicates: in singlicate; n = 1
[3] = tested on: RAF1; conditions: concentration: 1 μM, replicates: in singlicate, n = 1
[4] = tested on: RET; conditions: concentration: 1 μM, replicates: in singlicate, n = 1
[5] = tested on: RIOK1; conditions: concentration: 1 μM, replicates: in singlicate, n = 1
[6] = tested on: RIOK2; conditions: concentration: 1 μM, replicates: in singlicate; n = 1
[7] = tested on: RIOK3; conditions: concentration: 1 μM, replicates: in singlicate, n = 1
[8] = tested on: RIPK1; conditions: concentration: 1 μM, replicates: in singlicate, n = 1
[9] = tested on: RIPK2; conditions: concentration: 1 μM, replicates: in singlicate, n = 1
[10] = tested on: RIPK4; conditions: concentration: 1 μM, replicates: in singlicate, n = 1
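Note: KINOMEscan kinase panel screen.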

| Structure (SMILES) | %Inh [1] [%] | %Inh [2] [%] | %Inh [3] [%] | %Inh [4] [%] | %Inh [5] [%] | %Inh [6] [%] | %Inh [7] [%] | %Inh [8] [%] | %Inh [9] [%] | %Inh [10] [%] | %Inh ([1]; 1 µM) | %Inh ([3]; 1 µM) | %Inh ([4]; 1 µM) | %Inh ([5]; 1 µM) | %Inh ([7]; 1 µM) | %Inh ([8]; 1 µM) | %Inh ([9]; 1 µM) | %Inh ([10]; 1 µM) |
| --- | --- | --- | --- | --- | --- | --- | --- | --- | --- | --- | --- | --- | --- | --- | --- | --- | --- | --- |
| c1ccc(-c2cc(-c3c[nH]nc3-c3ccccn3)ccn2)cc1 [GW576604] | 0 | 0 | 4 | 16 | 37 | 1 | 25 | 0 | 94.6 | 0 | – | – | – | – | – | – | – | – |
| COc1cc2ncn(-c3cc(OCc4sccc4Cl)c(C(N)=O)s3)c2cc1OC [GSK448459] | 0 | 7 | 12 | 26 | 91.8 | 13 | 61 | 0 | 3 | 15 | – | – | – | – | – | – | – | – |
| Cc1ccc(C(=O)NCC(N)=O)cc1-n1c(C)cc(OCc2ccc(F)cc2F)c(Br)c1=O | 15 | 0 | 37 | 5 | 1 | 0 | 0 | 13 | 0 | 0 | – | – | – | – | – | – | – | – |
| [2H]C([2H])(c1cccc(C(F)(F)F)c1C)n1ccn2c(=O)nc(N3CCOCC3)cc12 [GSK2336394] | 4 | 0 | 10 | 14 | 23 | 6 | 0 | 0 | 7 | 5 | – | – | – | – | – | – | – | – |
| N#Cc1c(N2CCOCC2)sc(-c2ccn[nH]2)c1-c1ccc(Cl)cc1 | 0 | 0 | 11 | 0 | 0 | 0 | 0 | 6 | 0 | 35 | – | – | – | – | – | – | – | – |
| COc1cc2c(cc1OC[C@@H](O)CO)ncc1c3ccc(C#N)cc3[nH]c21 | 0 | 8 | 21 | 52 | 65 | 0 | 76 | 0 | 0 | 0 | – | – | – | – | – | – | – | – |
| C[C@@H](Oc1cc(-n2cnc3ccc(NC(=O)NC(C)(C)C)cc32)sc1C(N)=O)c1ccccc1Cl [GSK346294] | 0 | 0 | 0 | 24 | 56 | 0 | 34 | 21 | 14 | 4 | – | – | – | – | – | – | – | – |
| N#Cc1ccc(-c2cc(-c3c[nH]nc3-c3ccccn3)ccn2)cc1 [GW693028] | 0 | 12 | 1 | 12 | 0 | 0 | 0 | 0 | 49 | 5 | – | – | – | – | – | – | – | – |
| COc1ccc(Nc2nccc(N3CCC(NC(=O)Nc4cccc(C(C)=O)c4)C3)n2)cc1 (stereo not drawn) [GSK1379731] | 0 | 0 | 0 | 0 | 42 | 0 | 24 | 0 | 39 | 0 | – | – | – | – | – | – | – | – |
| Cc1nnc(-c2ccc3occ(-c4ccc(C(C)O)cc4)c3c2)o1 (stereo not drawn) | 2 | 5 | 100 | 11 | 0 | 36 | 0 | 1 | 20 | 0 | – | – | – | – | – | – | – | – |
| Cn1cc(-c2ccc3c(c2)CCN3C(=O)Cc2ccccc2Cl)c2c(N)ncnc21 [GSK2608885] | 38 | 23 | 94.9 | 99.9 | 23 | 0 | 21 | 0 | 99.4 | 0 | – | – | – | – | – | – | – | – |
| COc1ccc(Nc2ncc(C#N)c(Nc3ccccc3C(N)=O)n2)cc1N1CCN(C)CC1.Cl [GSK1558669] | 99.2 | 94.7 | 32 | 99.9 | 100 | 98.7 | 79 | 74 | 76 | 98.9 | – | – | – | – | – | – | – | – |
| COC(=O)Nc1nc2cc(Oc3ccc(NC(=O)Nc4cc(F)ccc4F)cc3)ccc2[nH]1.Cl [GW701424] | 0 | 0 | 89 | 95.1 | 0 | 0 | 0 | 0 | 38 | 8 | – | – | – | – | – | – | – | – |
| CN(C(=O)c1ccc(-c2cc(-c3c[nH]nc3-c3ccccn3)ccn2)cc1)C1CCOCC1 [GW810083] | 0 | 0 | 0 | 17 | 54 | 0 | 33 | 0 | 0 | 69 | – | – | – | – | – | – | – | – |
| CC(C)Oc1ccc2c(-c3ccnc(Nc4ccc(N5CCN(C)CC5)cc4)n3)cnn2n1 [GW696155] | 42 | 23 | 0 | 56 | 99.9 | 90 | 95.4 | 40 | 15 | 27 | – | – | – | – | – | – | – | – |
| CCc1ccnc(/C=C/c2n[nH]c3cc(Sc4ccccc4C(=O)NC)ccc23)c1 | 0 | 0 | 0 | 83 | 0 | 0 | 0 | 0 | 43 | 0 | – | – | – | – | – | – | – | – |
| CCc1nc(-c2cccc(C)c2)c(-c2ccnc(NCc3ccccc3)c2)s1 | 9 | 0 | 24 | 4 | 10 | 0 | 22 | 0 | 26 | 0 | – | – | – | – | – | – | – | – |

| Structure (SMILES) | %Inh [1] [%] | %Inh [2] [%] | %Inh [3] [%] | %Inh [4] [%] | %Inh [5] [%] | %Inh [6] [%] | %Inh [7] [%] | %Inh [8] [%] | %Inh [9] [%] | %Inh [10] [%] | %Inh ([1]; 1 µM) | %Inh ([3]; 1 µM) | %Inh ([4]; 1 µM) | %Inh ([5]; 1 µM) | %Inh ([7]; 1 µM) | %Inh ([8]; 1 µM) | %Inh ([9]; 1 µM) | %Inh ([10]; 1 µM) |
| --- | --- | --- | --- | --- | --- | --- | --- | --- | --- | --- | --- | --- | --- | --- | --- | --- | --- | --- |
| Fc1ccc(-c2ncn(CCCN3CCOCC3)c2-c2ccccn2)cc1 [SB-211742] | 0 | 0 | 29 | 7 | 27 | 0 | 41 | 0 | 0 | 0 | – | – | – | – | – | – | – | – |
| Cc1nnc(-c2ccc3ncc(-c4ccc(S(C)=O)cc4)n3c2)o1 (stereo not drawn) | 0 | 0 | 49 | 9 | 0 | 0 | 0 | 0 | 21 | 24 | – | – | – | – | – | – | – | – |
| Cc1c(Cn2c(C)nn3c(=O)cc(N4CCOC(C)C4)nc23)cccc1C(F)(F)F (stereo not drawn) [GSK2344444] | 0 | 4 | 0 | 1 | 27 | 10 | 0 | 0 | 0 | 7 | – | – | – | – | – | – | – | – |
| O=C(NCCNc1ccnc(Nc2ccc(F)cc2)n1)Nc1ccccc1F [GSK1379880] | 16 | 0 | 22 | 5 | 17 | 5 | 0 | 0 | 1 | 11 | – | – | – | – | – | – | – | – |
| Nc1nccc(-c2c(-c3ccc(F)cc3)ncn2C2CCN(CC(F)(F)F)CC2)n1 [SB-236560] | 5 | 0 | 0 | 12 | 32 | 0 | 19 | 0 | 51 | 72 | – | – | – | – | – | – | – | – |
| Nc1nc(-c2ccc3c(N)n[nH]c3c2)cc(N2CCCC2)n1 [GSK2227430] | 20 | 0 | 0 | 0 | 48 | 2 | 56 | 0 | 0 | 11 | – | – | – | – | – | – | – | – |
| O=C(NCCCN1CCOCC1)c1cccc(Nc2nccc(Nc3ccc(Oc4ccccc4)cc3)n2)c1 [GW663929] | 0 | 0 | 0 | 17 | 31 | 23 | 36 | 24 | 100 | 29 | – | – | – | – | – | – | – | – |
| COCCNC(=O)c1ccc(-c2cc(C(=O)NC3CC3)cc(F)c2C)cc1 [GW868318] | 4 | 26 | 7 | 0 | 0 | 7 | 0 | 0 | 8 | 47 | – | – | – | – | – | – | – | – |
| COc1ccc(CNC(=O)NC2CCN(c3ccnc(Nc4ccc(OC)cc4)n3)C2)cc1 (stereo not drawn) [GSK1379727] | 1 | 0 | 12 | 15 | 8 | 0 | 18 | 50 | 0 | 0 | – | – | – | – | – | – | – | – |
| O=C1Cc2cc(Nc3nc(NCc4cccc(S(=O)(=O)C(F)(F)F)c4)ncc3C(F)(F)F)ccc2N1 | 6 | 0 | 0 | 5 | 0 | 35 | 0 | 2 | 0 | 0 | – | – | – | – | – | – | – | – |
| COc1cc2c(cc1OCCN1CCN(C)CC1)ncc1c3ccc(C#N)cc3[nH]c21 | 2 | 67 | 0 | 29 | 93.1 | 24 | 85 | 14 | 49 | 15 | – | – | – | – | – | – | – | – |
| NS(=O)(=O)c1cccc(-c2ccc3ncc(N4CCOCC4)nc3c2)c1 [GSK1535721] | 10 | 0 | 5 | 0 | 22 | 41 | 0 | 19 | 13 | 1 | – | – | – | – | – | – | – | – |
| Fc1ccc(-c2ncn(CCCN3CCOCC3)c2-c2cccnc2)cc1 [SB-211743] | 0 | 0 | 9 | 3 | 17 | 53 | 0 | 0 | 0 | 4 | – | – | – | – | – | – | – | – |
| COc1ccc(S(=O)(=O)NC2CCN(c3cc(C)nc(Nc4cccc(C#N)c4)n3)CC2)cc1.O=C(O)C(F)(F)F [GSK1653539] | 1 | 6 | 0 | 0 | 5 | 0 | 0 | 5 | 0 | 0 | – | – | – | – | – | – | – | – |
| O=C(Nc1cccc(-c2nn3ncccc3c2-c2ccnc(Nc3cccc(C(F)(F)F)c3)n2)c1)c1c(F)cccc1F [GSK299495] | 23 | 9 | 86 | 64 | 22 | 0 | 0 | 8 | 86 | 15 | – | – | – | – | – | – | – | – |
| Cl.Cl.Cl.Fc1ccc(-c2ncn(C3CCNCC3)c2-c2ccnc(Nc3ccccc3)n2)cc1 [SB-238039] | – | 0 | – | – | – | 0 | – | – | – | – | 0% and 12% | 18% and 8% | 8% and 20% | 11% and 52% | 3% and 32% | 35% and 0% | 76% and 65% | 13% and 42% |
